# Source: ChEMBL document CHEMBL3988442, “University of Dundee, Small-Polar-MMV Screening Library” (2021)
# The whole screen tested about 48,000 compounds, of which about 13,000 (27%) showed an effect of 50% or more. The list shows a part of the results.
# System: Wolbachia pipientis
# Assay: Anti-Wolbachia Cell-Based Screen
# Assay type: functional
# Set-up: scale not given: in the data most compounds retested in dose-response had high values
# Conditions: 5 µM
row,SMILES,Percent Effect
1,COCCC1(C(=O)O)CCCN(Cc2cc3c(cc2Cl)OCO3)C1 (stereo not given),4.782%
2,O=C(NCCCN1CCOCC1)c1ccc(-n2ccc3ccccc32)s1,91.37%
3,Cc1noc(-c2ccnc(N3CCCN(C4CCOCC4)CC3)c2)n1,-8.48%
4,Cn1cc(C(=O)N[C@@H]2CN(Cc3ccc(F)cc3)[C@@H]3CCCO[C@@H]32)cn1.O=C(O)C(F)(F)F,-4.433%
5,CN1CCCN(C(=O)c2cnsn2)c2cc(Cl)ccc21,103.8%
6,Cc1ccc(CN2CC(C(=O)N3CCCC3)C3(CCOCC3)C2)s1.O=C(O)C(F)(F)F (stereo not given),-16.58%
7,CC(C)Oc1ccc(CSc2nnc(CN3CCCC3=O)o2)cc1,-8.061%
8,Cc1nn(C)c2nc(NCCOCCO)sc12,-15.08%
9,CCCN1CCC2(C1)c1ccccc1S(=O)(=O)N2Cc1ccccc1.O=C(O)C(F)(F)F (stereo not given),16.14%
10,Cc1ccccc1CN1CCC(NCC2CNc3ccnn3C2)CC1 (stereo not given),8.316%
11,N#Cc1cccc(CN2CCC3(CC(C(=O)NCC4CC4)=NO3)C2)c1 (stereo not given),-1.937%
12,O=C(NCCNc1cnccn1)N1CC=C(c2ccccc2)CC1,-24.03%
13,Cn1cc(C2CCCN2C(=O)CCCOCc2ccccc2)cn1 (stereo not given),2.254%
14,CC(NC(=O)N1CCc2ccccc21)c1nncn1C (stereo not given),-4.094%
15,Cc1ccc(C(=O)O)cc1NC(=O)C1CC=CC1,-2.837%
16,CCn1ccnc1CN1CCCN(C(=O)c2cncnc2C)CC1,-6.711%
17,CCc1c(C)sc2ncnc(N3CCN(C4CCOCC4)CC3)c12,8.782%
18,CS(=O)(=O)N1CCOCC2(CCN(Cc3ccoc3)CC2)C1.O=C(O)C(F)(F)F,115.7%
19,Cc1nc2cc(=O)[nH]n2c(C)c1CNC(=O)c1cnn(C(C)(C)C)c1,-22.93%
20,CN(C)C(=O)N[C@H]1CN(Cc2ccc3c(c2)OCO3)[C@@H]2CCCO[C@H]12.O=C(O)C(F)(F)F,93.48%
21,CC(C)N(C)CC(=O)NCC(O)c1cc2ccccc2s1 (stereo not given),-11.06%
22,COc1nc2ccn(CCc3cnccn3)c(=O)c2cc1C#N,-4.634%
23,COc1cc2cc(C(=O)O)n(C)c2cc1OC,-4.689%
24,CCc1c(C(=O)O)nnn1-c1cccc(C)c1C,95.29%
25,O[C@@H]1C[C@@H](c2nc(-c3ccccc3)no2)N(CC2CCCCC2)C1,-2.196%

row,SMILES,Percent Effect
1,O=C(c1ccc2c(c1)[nH]c(=O)n2[C@H]1CC[C@H](O)CC1)N1CCOCC1,1.877%
2,Cc1nsc(NC(=O)NC2CCN(C)CC2)n1,-30.6%
3,CC(C)C1CN(C(=O)Nc2cnn(CC(F)F)c2)CCS1 (stereo not given),-11.36%
4,c1ccc(Cc2noc(CN3CCCC(Cn4cncn4)C3)n2)cc1 (stereo not given),97.1%
5,Cc1nc(NCc2cccnc2)c2c(n1)c(C)nn2C,-9.557%
6,CCN1C(=O)C2(CCOCC2)c2cc(NC(=O)c3cccn3C)ccc21,0.2171%
7,Cc1ccsc1C(=O)N1CCc2ncc(Cn3cccn3)n2CC1,-18.82%
8,CC(C)Nc1nc2c(cc1C(=O)N(C)C)CCNCC2.O=C(O)C(F)(F)F.O=C(O)C(F)(F)F,-6.085%
9,Cn1cc(C(=O)Nc2ccc3c(c2)CN(C(=O)c2ccco2)CC3)nn1,12.57%
10,COc1cccc2ccc(N3CCC(O)(c4ccc(C)cn4)CC3)nc12,110%
11,Cn1cc(N2CCC(NC(=O)c3c(F)cccc3Cl)C2=O)cn1 (stereo not given),-23.29%
12,CC(C)CN1CCC(NC(=O)NCCC(=O)NCc2ccccc2)CC1,-0.3399%
13,CN(Cc1ccccc1CN1CCCC1)C(=O)c1c[nH]c(=O)[nH]1,14.99%
14,O=C1CC[C@@H]2[C@@H](CCN2C(=O)C2CCOCC2)N1CC1CC1,-4.769%
15,Cc1cc(C(=O)NCCN2CCCc3ccccc32)[nH]n1,-6.772%
16,CCc1n[nH]c(C2CN(C(=O)Cc3cccs3)CCO2)n1 (stereo not given),122.2%
17,COc1ccc(-c2nc(CN3CCCC3Cn3cccn3)no2)cc1 (stereo not given),1.848%
18,CCOc1cc(=O)n2c(c1C(=O)OCc1ccc(F)cc1)CCCC2,95.56%
19,NC(=O)NC1(C(=O)N2CCc3c(Cl)cccc3C2)CCCCC1,-13.57%
20,COc1ccc2c(c1)CCCN(CC(=O)NCC1CCCO1)C2 (stereo not given),92.35%
21,CC(=O)N1[C@H](Cn2cncn2)C[C@@H]2CN(C(=O)NC3CC3)CC[C@@H]21,-0.06843%
22,O=C1CC2(CCN(S(=O)(=O)C3CC3)C2)CN1c1cncnc1 (stereo not given),7.231%
23,CCNC(=O)[C@@H]1C[C@H](N)CN1c1cc(C(F)(F)F)nc(N2CCCC2)n1,-17.39%
24,CCOC1CCCN(C(=O)NCCc2ccn(-c3ccccc3)n2)C1 (stereo not given),9.361%
25,CC(=O)N(Cc1noc(C)n1)C1CCN(Cc2ccccn2)C1 (stereo not given),104.4%

row,SMILES,Percent Effect
1,Oc1nnc(-c2cccs2)c2sc(N3CCCC3)nc12,-2.433%
2,Cn1cc(CN2CCC(CCC(=O)Nc3ccccc3Cl)CC2)cn1,1.121%
3,COCc1ncn2c1CN(C(=O)C1CC=CC1)CC2,-12.78%
4,CC(C)CC(NC(=O)c1cc(C2CC2)n[nH]1)c1ncnn1C (stereo not given),-18.23%
5,CCc1nccn1C1CCCN(C(=O)c2ccc(C(N)=O)cn2)C1 (stereo not given),6.395%
6,Cn1nc(C#N)c2c1CN(C(=O)c1nc[nH]n1)CCC2,-49.74%
7,Cc1ccc([C@@H]2CN(C(=O)c3ccc[nH]3)C[C@H]2NC(=O)C2CC2)cc1,0.8109%
8,CN(C)C(CNC(=O)N(Cc1ccco1)C1CC1)c1cccs1 (stereo not given),11.82%
9,CCc1nc(CN(C)C(=O)c2cc(CN(CC)CC)c(CC)o2)no1,113.6%
10,CC(NC(=O)Cc1cccs1)(C(N)=O)c1cccc(Cl)c1 (stereo not given),80.31%
11,CC(NC(=O)Cn1cc(C(N)=O)c(-c2ccccc2)n1)C1CC1 (stereo not given),6.248%
12,COC(=O)CCCNC(=O)Nc1ccccc1OC,-0.6444%
13,O=C1NCCCc2[nH]c(-c3nc(C4CCCCC4)no3)nc21,4.619%
14,CC(=O)N1CCC(NC(=O)c2ccccc2-n2cnnn2)CC1,3.237%
15,CCCn1nc2c(cc1=O)CN(Cc1ccccn1)CC2,-24.61%
16,CCc1nc(C2CCCN(c3ncc(Br)cn3)C2)no1 (stereo not given),-4.032%
17,CC(=O)NCCNCC1(O)CCCN(CCC2CCCCC2)C1=O (stereo not given),-25.88%
18,Fc1cnc(N2CCC3(COCc4cnc(NCC5CC5)nc43)C2)nc1 (stereo not given),3.153%
19,CC(C)(C)C(=O)NCCn1ccc(-c2ccccn2)n1,67.15%
20,CO[C@H]1CC[C@H]2[C@H]1OCCN2Cc1ccc(F)c(F)c1.O=C(O)C(F)(F)F,110.9%
21,O=C(NCCN1CCCC1)c1ccc2c(-c3nccs3)noc2c1,3.961%
22,Cc1nc(CN2CCCC(CCc3ccccc3C(F)(F)F)C2)co1 (stereo not given),3.253%
23,Cc1ccn(-c2ccc(N3CCCN(Cc4ccccc4)CC3)nn2)n1,1.996%
24,CC(C)Nc1ncnc2c1CCN(C(=O)NCc1cccc(F)c1)CC2,86.35%
25,CCOc1cccc(NS(=O)(=O)c2cc(C)c(C(=O)O)s2)c1,-3.705%

row,SMILES,Percent Effect
1,COCC(=O)N1CCCCC1c1nc(C)c2c(n1)N(C1CC1)C(=O)CC2 (stereo not given),63.67%
2,Cc1ccc2c(c1C)OCC2NCc1ccc(C#N)cc1 (stereo not given),6.111%
3,N#CCCN(CC1CCOC1)Cn1ccc(-c2cccs2)n1 (stereo not given),-0.2132%
4,CCCN(C(=O)c1cnns1)C1CCCN(Cc2ccccc2)C1 (stereo not given),20.84%
5,CNS(=O)(=O)CC(=O)N(C1CC1)C1Cc2ccccc2C1,0.4054%
6,CN1CCc2nc(C3CCCN(C(=O)CC(C)(C)C)C3)ncc2C1 (stereo not given),119.8%
7,CNS(=O)(=O)Cc1cccc(CNCc2ccsc2)c1,-11.11%
8,CC(=O)NCCNC(=O)NCCCc1cccc(F)c1,-6.354%
9,CCS(=O)(=O)N1CCCC2(COCCN(c3cnccn3)C2)C1.O=C(O)C(F)(F)F (stereo not given),-1.156%
10,Cc1nnc2n1CCN(C(C)c1nnc(-c3cccs3)o1)C2 (stereo not given),4.366%
11,CN1CCC(N(CCc2ccccc2)Cc2noc(C3CC3)n2)CC1,8.424%
12,CCCS(=O)(=O)NC(=O)c1sc(C2CCCC2)nc1C,-2.065%
13,CCN(Cc1ccc2c(c1)OCO2)C(=O)NCc1nc(C)cs1,-7.212%
14,Cc1ccccc1[C@@H]1CN(Cc2c(C)noc2C)C[C@H]1C(=O)O,-12.73%
15,CCc1nc2n(n1)CC(NCc1cc3ccccc3o1)CC2 (stereo not given),-28.44%
16,CCc1nnsc1C(=O)NCCn1nc2ccccn2c1=O,6.254%
17,COCCNC(=O)c1cnc(C)nc1C,-12.85%
18,Cc1cnn(CC2CCCN2Cc2nnc(Cc3ccccc3)o2)c1 (stereo not given),6.561%
19,CCn1ncnc1C1CC(=O)NCc2nc3ccccn3c21 (stereo not given),-4.231%
20,Cn1ccc(CN2CCC3(CCCN3CC3CC3)CC2)n1.O=C(O)C(F)(F)F.O=C(O)C(F)(F)F,89.46%
21,CN(C)S(=O)(=O)c1csc(C(=O)N2CCSCC2)c1,-1.993%
22,CN(C)C(=O)CN1CCC2(CCCN(Cc3cccs3)C2)C1=O.O=C(O)C(F)(F)F (stereo not given),-0.327%
23,Cc1cc(-c2cc(N)c(=O)n(CC(=O)N3CCCC(C)C3)n2)c(C)o1 (stereo not given),135.5%
24,COc1ccc(CNC(=O)N2CCN(C)[C@@H]3CS(=O)(=O)C[C@@H]32)cc1,5.272%
25,O=C(O)C(F)(F)F.c1cnc(N2CCO[C@H]3CN(CC4CCOC4)C[C@H]32)cn1 (stereo not given in full),122.8%
